Compound activity: PubChem, National Center for Advancing Translational Sciences (NCATS)
In the library only some 19% were active in any assay of this set; here they are far more common.
HT1080NT lethal = kills 2HG-producing HT-1080-NT fibrosarcoma cells. Potency, µM (titrated, usually from 46.1 µM), without a hit: at the highest dose activity, negative = less viability, usual class: cytotoxic. AID 686970. 360,000 compounds, 1.6% hits. HT-1080-NT fibrosarcoma viability, CellTiter-Glo ATP luminescence, 48 h;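 further: NT is the 2HG producing partner of a matched IDH1 knockdown line; potency means the concentration at half of the fitted maximal effect; 0% = DMSO-treated cells and -100% = media-only wells without cells; nearly all actives have a fitted effect of over 55% in size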
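750 cells/well, RPMI + 5% FBS; 2 h settle, compound pin-transfer, 48 h at 37 degrees C. CellTiter-Glo 10 min RT, luminescence. Normalized to DMSO and media-only wells.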
TDP1 cell CPT = DT40-hTDP1 cell growth loss with CPT; Potency, µM (titrated, usually from 46.2 µM), inactives show top-dose activity change, negative = growth inhibition, usual class: inhibitors; AID 686979; 420,000 compounds, 12% hits; chicken DT40 Tdp1-/-;hTDP1 cells + 20 nM CPT, ATP luminescence, 48 h; further: potency means the concentration at half of the fitted maximal effect; nearly all actives have a fitted effect of over 55% in size
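Cell growth measured by CellTiter-Glo luminescence after a minimum 48 h, 37 C compound exposure with 20 nM CPT in Tdp1-knockout DT40 cells stably expressing hTDP1, seeded 400/well; qHTS titration format.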
IL1B secr inh = inflammasome signaling inhibition, IL-1 beta readout; AID 743279; activity change, % at 57.5 µM; 360,000 compounds, 4.7% hits; THP-1 LPS/ATP IL-1B secretion, AlphaLISA, 16 h; active compounds read low; in the data active means activity change below about -50%; inconclusive means mostly about -30% to -49%
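Secreted IL-1B measured by AlphaLISA bead assay after 16 h compound exposure of THP-1 cells; compounds (final up to 57.5 uM) added 1 h before LPS (250 ng/mL) and ATP (1.25 mM) stimulation; lower signal means less secretion.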
HT1080 IDH1KD tx = toxicity to HT-1080 IDH1 knockdown cells (counter line) | HT-1080 IDH1 knockdown viability, ATP luminescence, 48 h | Potency, µM (titrated, usually from 46.1 µM), inactives show at the top dose activity, negative = toxicity, most hits filed as cytotoxic | 360,000 compounds, 2% hits;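 further: potency means the concentration at half of the fitted maximal effect; 0% = DMSO wells and -100% = cell-free medium wells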
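Using the IDH1-knockdown HT-1080 line run in the same batch and compound series as the NT line, viability after 48 h at 37 °C was determined by CellTiter-Glo luminescence and expressed as % activity.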
DT40 TDP1 no CPT = qHTS for Inhibitors of human tyrosyl-DNA phosphodiesterase 1 (TDP1): qHTS in cells in absence of CPT; DT40 Tdp1-/- hTDP1 cells, no CPT, ATP luminescence, 48 h; Potency, µM (doses to about 46.2 µM), for inactives: at the top dose activity change, negative = growth inhibition, actives largely listed as inhibitors; 420,000 compounds, 15% hits; AID 686978, 2013; further: potency means the concentration at half of the fitted maximal effect; nearly all actives have a fitted effect of over 55% in size
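A cellular qHTS used chicken DT40 cells lacking endogenous Tdp1 but carrying stably transfected human TDP1. Compounds were applied without camptothecin, and cell growth kinetics were judged by ATP-dependent luminescence after ≥48 hr.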
* = called active by the depositor; u = inconclusive; x = no result shown; ! = a repeat was not active; [ ] = remark or other dose. Unless noted, the call rests on the fitted dose curve; in most records, active means well fitted curve in the direction sought with a large enough effect; inconclusive means small, poorly fitted or top-dose-only effect, or another doubt; inactive means no such curve, though single readings can be large; an effect the other way counts as inactive or inconclusive. Unless noted, on the % scale 0 is the no-effect control and ±100 the full control effect.

SMILES | HT1080NT lethal | TDP1 cell CPT | IL1B secr inh | HT1080 IDH1KD tx | DT40 TDP1 no CPT
C[C@@H]1CN([C@@H](C)CO)C(=O)CCCn2nncc2CO[C@H]1CN(C)C(=O)Nc1ccc(-c2cccs2)cc1 | 21.2% | -20.1% | 10.7 | 11.6% | -22.7%
COc1ccccc1N(CC(=O)NCc1ccccc1)C(=O)CCC(=O)Nc1cc(C)ccn1 | 17.4% | -7.7% | 10.2 | 10.0% | u
CC[C@]12c3[nH]c4cc(CCC(=O)N(C)C)ccc4c3CCN1C(=O)[C@@H](CC(=O)NCc1cccc(C(F)(F)F)c1)C[C@@H]2C(=O)N1CCN(C(=O)C2CC2)CC1 | -6.4% | -20.4% | -15.9 | -4.5% | u
COCCNC(=O)c1ccc2c(=O)n(CCOC)c(SCC(=O)c3c[nH]c4ccccc34)nc2c1 | x | 23.1µM* | x | x | 13µM*
CCn1c(-c2cccnc2)nc2cc(NC(=O)COC)cc(C(=O)N3CC[C@@H]4CCCC[C@H]4C3)c21 | x | 10.2% | x | x | -29.5%
CC(C(=O)Nc1ccc(C#N)cc1)N(C)CC(=O)Nc1ccccc1Br (centres undefined) | u | u | -24.3 | 23.1µM* | u
CC1(c2ccc(Cl)cc2Cl)OCC(Cn2ccnc2)O1 (centres undefined) | u | 20.6µM* | 4.4 | u | 23.1µM*
CCOC(=O)c1c(-c2ccccc2)csc1NC(=O)CCN1CCOCC1 | -0.6% | u | 9.3 | 1.3% | 23.1µM*
COc1ccc(OC)c(NC(=O)c2ccc3c(c2)OCO3)c1 | 11.7% | -15.9% | 0.0 | 8.7% | 0.3%
CCN(CCNC(=O)C1CCCN(Cc2nc(-c3ccc(OC)cc3)oc2C)C1)c1ccccc1 (centres undefined) | u | 16.4µM* | -72.7* | -29.7% | 23.1µM*
CCNc1nc(NCC)n2c(SCC(=O)Nc3ccc(CC)cc3)nnc2n1 | 4.4% | 20.6µM* | -1.0 | 0.3% | u
CCOCCCNc1nc2c(c(=O)n(C)c(=O)n2C)n1CCCc1ccccc1 | -4.7% | 16.4µM* | -5.2 | 20.6% | 20.6µM*
COc1ccccc1-c1nccc(Nc2ccc(F)cc2)n1 | x | 23.1µM* | x | x | u
CC(C)(C)c1ccc(Oc2ccc(NC(=O)C3CC=CCC3C(=O)O)cc2)cc1 (centres undefined) | u | 29.4% | 13.5 | u | 6.4%
CCOC(=O)c1cnc2c(C)cc(C)cc2c1NCCc1ccc(OC)c(OC)c1 | x | 20.6µM* | x | x | 23.1µM*
c1nc(NC2CC2)c2cc(-c3ccoc3)ccc2n1 | x | u | x | x | -25.5%
Cc1ccc(C(=O)NCC(=O)N2CCC(Cc3ccccc3)CC2)cc1 | -0.3% | -14.9% | -69.1* | -22.6% | u
O=C(Nc1nc(-c2ccc(S(=O)(=O)N3CCOCC3)cc2)cs1)c1ccccc1 | u | u | u | -19.1% | 11.6µM*
Cc1oncc1C(=O)Nc1ccc(C(F)(F)F)cc1 | u | 7.31µM* | -23.7 | u | 9.2µM*
CCOC(=O)c1c(-c2ccccc2)csc1NC(=O)c1ccc(S(=O)(=O)N2CCOCC2)cc1 | -2.1% | 5.8µM* | 0.0 | -5.6% | 10.3µM*
CCCNC(=O)COc1ccccc1[N+](=O)[O-] | 1.5% | 11.3% | 22.6 | 2.8% | -5.0%
COc1ccccc1CCNC(=O)c1cc(-c2ccncc2)nc2ccc(Br)cc12 | 0.7% | u | -3.1 | -4.0% | 20.6µM*
O=C(Cc1c(F)cccc1Cl)Nc1cc(S(=O)(=O)N2CCOCC2)ccc1N1CCCC1 | 1.6% | -19.3% | u | -2.6% | -16.7%
Cc1cccc(-c2sc(Nc3ccccc3)n[n+]2-c2ccc(F)cc2)c1 | -17.3% | 7.31µM* | 11.9 | -29.1% | 9.2µM*
Cc1ccc(/C=C/c2nc3ccccc3n2S(=O)(=O)c2ccc(Br)cc2)cc1 | x | u | x | x | 20.6µM*
SMILES | HT1080NT lethal | TDP1 cell CPT | IL1B secr inh | HT1080 IDH1KD tx | DT40 TDP1 no CPT
Cc1nn(C)c(C(=O)N/N=C/c2ccc(C(F)(F)F)cc2)c1[N+](=O)[O-] | -16.0% | 1.6% | 0.8 | -10.0% | 0.6%
COc1cccc(NC(=O)C2CCCN(S(C)(=O)=O)C2)c1 (centres undefined) | -1.0% | 5.3% | 4.6 | -2.4% | -19.7%
CCCCCOc1ccccc1CN1C(=O)C(=O)c2cc(C)ccc21 | x | 13µM* | x | x | 5.17µM*
ClCCn1c(CCl)nc2ccc(Cl)cc21 | -12.9% | u | 19.7 | -0.5% | 16.4µM*
NS(=O)(=O)c1ccc(Sc2ccccn2)c([N+](=O)[O-])c1 | 8.7% | -3.6% | x | 5.7% | u
COC(=O)Cc1ccccc1NS(=O)(=O)c1ccc(C)cc1 | 3.2% | 0.4% | -5.3 | 9.3% | -3.8%
CCCn1c(SCC(=O)N2c3ccccc3CCc3ccccc32)nc2c1c(=O)n(C)c(=O)n2C | 7.6% | -26.5% | 14.1 | 0.9% | u
O=C1/C(=C\c2cc(Cl)c(O)c(Cl)c2)SC(=S)N1Cc1ccccc1 | u | 6.51µM* | -18.9 | u | 2.31µM*
O=C1Nc2ccccc2/C1=C/C(=O)c1cccs1 | u | 6.51µM* | -119.5* | u | 8.2µM*
COc1cc(C(=O)Nc2ccc(NC(=O)C3CCCCC3)nc2)cc(OC)c1OC | u | u | -1.3 | u | 18.4µM*
CCc1nc2cccnc2n1-c1ccc(CC(=O)NC(C)CC)cc1 (centres undefined) | 4.5% | 9.2% | 13.3 | 4.5% | 0.6%
O=C(NCC1COCCO1)c1ccc2nc(Cc3cccc(Cl)c3)oc2c1 (centres undefined) | -1.3% | -14.9% | -7.5 | -0.9% | 2.5%
CCOc1ccc(-c2cc(C(=O)Nc3ccc(C)c(NS(C)(=O)=O)c3)[nH]n2)c(C)c1 | -26.8% | 18.4µM* | -1.9 | u | u
CCN(CC)c1nc(C#N)cc(-c2ccc(OC)cc2)n1 | u | 8.2µM* | -9.0 | u | 10.3µM*
COc1ccc(OC)c(NC(=O)C2(C)CCN2Cc2ccc(SC)cc2)c1 (centres undefined) | 3.4% | 6.9% | -6.0 | -9.2% | -29.8%
Cc1ccc(NC(=O)c2oc3ccc(S(=O)(=O)N4CCC5(CC4)OCCO5)cc3c2C)cc1C | -1.9% | 8.2µM*! | -0.5 | -5.2% | u
CN(C)S(=O)(=O)NCC1CCCN(Cc2cc3ccccc3s2)C1 (centres undefined) | -4.4% | u | 10.7 | -7.0% | u
CC(C)c1ccc(C2C3=C(COC3=O)Nc3cc4c(cc32)OCO4)cc1 (centres undefined) | 1.46µM* | 0.651µM* | 13.9 | 1.64µM* | 0.92µM*
COc1cc(C)cc2oc(=O)c(CC(=O)NCCc3ccc(Cl)cc3)c(C)c12 | x | -26.6% | x | x | -26.0%
O=c1c2c(nc3nc(SCc4ccccc4)[nH]n13)CCC2 | -7.4% | -21.7% | 18.9 | 0.5% | -17.0%
CCN1C(=O)[C@@H]2[C@H](C1=O)[C@@H]1C(=O)Nc3ccccc3C(=O)N1[C@@H]2c1ccc(Br)cc1 | 8.2% | -20.6% | 33.3 | 6.6% | -2.5%
CCc1nonc1NC(=O)c1oc2cc(C)c(C)cc2c1C | u | -25.8% | 10.1 | -29.4% | u
CCO/C(C)=N/n1c2nc3ccccc3nc2c2c(=O)n(Cc3ccccc3Cl)c(C)nc21 | 23.9% | u | u | 6.1% | 25.9µM*
O=c1cc(CO)oc(C(Nc2ccccn2)c2ccccc2Cl)c1O (centres undefined) | -0.1% | -2.0% | -10.8 | 13.2% | -16.7%
